Hit rate of the full screen: of about 5,500 compounds, about 2,000 (36%) were called active. Not shown: some 18% with an inconclusive outcome. Rule as the data show it: active = normalized growth mostly below about 0.91 (no sharp cut-off); inconclusive = no clear call, values can overlap the other calls; inactive = mostly above about 0.92. The list shows a part of the results.
Test: chemical genetic growth profiling, strain panel (AID 1159580);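 also: tested at 20 µM; growth read once vehicle control cultures reached saturation at 30 °C; 1 = growth at the plate median or of vehicle wells; lower values mean less growth of the strain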
Conditions: S. cerevisiae deletion strains, growth OD

Measured: normalized growth

CC(=O)Oc1c2c(c(CC=C(C)C)c3c1C(=O)C1=C[C@@H]4CC5C(C)(C)OC(C/C=C(\C)C(=O)O)(C4=O)[C@@]15O3)OC(C)(CCC=C(C)C)C=C2 (stereo partly specified)
inactive: locus YAL021C, strain ccr4, stronger effect = lower value 0.99 | locus YAL026C, strain drs2, stronger effect = lower value 0.986 | locus YAL030W, strain snc1, stronger effect = lower value 0.977 | locus YBL061C, strain skt5, stronger effect = lower value 0.984 | locus YBR009C, strain hhf1, stronger effect = lower value 0.948 | locus YBR023C, strain chs3, stronger effect = lower value 0.962 | locus YBR171W, strain sec66, stronger effect = lower value 0.989 | locus YBR231C, strain swc5, stronger effect = lower value 0.953 | locus YBR279W, strain paf1, stronger effect = lower value 0.975 | locus YCL011C, strain gbp2, stronger effect = lower value 0.98 | locus YCL016C, strain dcc1, stronger effect = lower value 0.97 | locus YCL069W, strain vba3, stronger effect = lower value 0.991 | locus YCR088W, strain abp1, stronger effect = lower value 0.972 | locus YDL005C, strain med2, stronger effect = lower value 0.977 | locus YDL040C, strain nat1, stronger effect = lower value 0.978 | locus YDR001C, strain nth1, stronger effect = lower value 0.988 | locus YDR069C, strain doa4, stronger effect = lower value 0.933 | locus YDR159W, strain sac3, stronger effect = lower value 0.975 | locus YDR195W, strain ref2 1.11 | locus YDR297W, strain sur2, stronger effect = lower value 0.969 | locus YDR334W, strain swr1, stronger effect = lower value 0.976 | locus YDR335W, strain msn5, stronger effect = lower value 0.994 | locus YEL003W, strain gim4, stronger effect = lower value 0.978 | locus YEL037C, strain rad23, stronger effect = lower value 0.99 | locus YEL061C, strain CIN8 (second series), stronger effect = lower value 1 | locus YER015W, strain faa2, stronger effect = lower value 0.989 | locus YER016W, strain bim1, stronger effect = lower value 0.971 | locus YER111C, strain swi4, stronger effect = lower value 0.99 | locus YER155C, strain BEM2 (second series), stronger effect = lower value 0.96 | locus YFR010W, strain ubp6, stronger effect = lower value 0.938 | locus YGL167C, strain pmr1, stronger effect = lower value 0.982 | locus YGL173C, strain kem1, stronger effect = lower value 0.97 | locus YGL227W, strain vid30, stronger effect = lower value 1 | locus YGL240W, strain doc1, stronger effect = lower value 0.983 | locus YGL253W, strain hxk2, stronger effect = lower value 0.989 | locus YHR013C, strain ard1, stronger effect = lower value 0.894 | locus YHR027C, strain rpn1, stronger effect = lower value 0.984 | locus YHR142W, strain chs7, stronger effect = lower value 0.939 | locus YJL092W, strain hpr5, stronger effect = lower value 0.975 | locus YJL095W, strain BCK1 (second series), stronger effect = lower value 0.944 | locus YJL115W, strain asf1, stronger effect = lower value 1.01 | locus YJL154C, strain vps35, stronger effect = lower value 0.996 | locus YJL164C, strain tpk1, stronger effect = lower value 0.951 | locus YJL166W, strain qcr8, stronger effect = lower value 0.984 | locus YJL187C, strain SWE1, stronger effect = lower value 0.974 | locus YKL160W, strain elf1, stronger effect = lower value 0.962 | locus YKR026C, strain gcn3, stronger effect = lower value 0.983 | locus YKR091W, strain srl3, stronger effect = lower value 0.978 | locus YLL001W, strain dnm1, stronger effect = lower value 0.979 | locus YLL026W, stronger effect = lower value 1 | locus YLL041C, strain sdh2, stronger effect = lower value 0.994 | locus YLR027C, strain aat2, stronger effect = lower value 0.977 | locus YLR221C, strain rsa3, stronger effect = lower value 0.969 | locus YLR258W, strain gsy2, stronger effect = lower value 0.979 | locus YLR342W, strain FKS1, stronger effect = lower value 0.963 | locus YLR357W, strain rsc2, stronger effect = lower value 1.05 | locus YLR370C, strain arc18, stronger effect = lower value 0.946 | locus YLR384C, strain iki3, stronger effect = lower value 0.981 | locus YML120C, strain ndi1, stronger effect = lower value 0.996 | locus YMR058W, strain fet3, stronger effect = lower value 0.982 | locus YMR125W, strain sto1, stronger effect = lower value 0.993 | locus YMR129W, stronger effect = lower value 0.975 | locus YMR231W, strain pep5, stronger effect = lower value 0.987 | locus YNL209W, strain ssb2, stronger effect = lower value 0.977 | locus YNL248C, strain rpa49, stronger effect = lower value 0.983 | locus YNL322C, strain KRE1 (second series), stronger effect = lower value 1.01 | locus YNR049C, strain mso1, stronger effect = lower value 0.984 | locus YOR001W, strain rrp6, stronger effect = lower value 0.988 | locus YOR070C, strain gyp1, stronger effect = lower value 0.971 | locus YOR080W, strain dia2, stronger effect = lower value 0.994 | locus YOR083W, strain WHI5, stronger effect = lower value 0.953 | locus YOR106W, strain vam3, stronger effect = lower value 0.931 | locus YOR265W, strain rbl2, stronger effect = lower value 0.962 | locus YOR290C, strain snf2, stronger effect = lower value 0.96 | locus YPL051W, strain arl3, stronger effect = lower value 0.931 | locus YPL078C, strain atp4, stronger effect = lower value 0.967 | locus YPL106C, strain sse1, stronger effect = lower value 1.02 | locus YPL240C, strain hsp82, stronger effect = lower value 0.978
active: locus YDR137W, strain rgp1, stronger effect = lower value 0.551 | locus YDR392W, strain spt3, stronger effect = lower value 0.695 | locus YJL129C, strain trk1, stronger effect = lower value 0.76 | locus YLR262C, strain YPT6 (second series), stronger effect = lower value 0.543 | locus YLR320W, strain mms22, stronger effect = lower value 0.806 | locus YMR205C, strain PFK2, stronger effect = lower value 0.812 | locus YNL071W, strain lat1, stronger effect = lower value 0.797 | locus YOR270C, strain vph1, stronger effect = lower value 0.653
